# Assay outcomes from PubChem BioAssay.
# SKKanGAS inh: SKKanGAS growth inhibition. inhibition, % at 7.5 µM. 300,000 compounds, 1.3% hits. S. pyogenes SKKanGAS, kanamycin growth, BacTiter-Glo, 6 h;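 active = mean replicate score, as percent of positive control median, at least 50; inconclusive = mean below 50 but one replicate at or above 50; inactive = mean and every replicate below 50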;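 note: strain carries kanamycin resistance gene driven by streptokinase promoter and grows in 40 µg/ml kanamycin; loss of luminescence reflects streptokinase promoter inhibition or plain growth inhibition; 0% = median of DMSO wells and 100% = positive control at its reference dose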
# tim10-1 inh: inhibits growth of tim10-1 mutant yeast; inhibition, % at 20 µM; 330,000 compounds, 2.2% hits; S. cerevisiae tim10-1 ts strain growth, BacTiter-Glo, 24 h;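 active = inhibition of at least 40%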;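 note: mutant grown at 25 °C; 0% = DMSO wells with yeast and 100% = wells holding no yeast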
# TIM10 inh: growth inhibitors of TIM10 yeast strain | S. cerevisiae TIM10 strain growth, BacTiter-Glo luminescence, 24 h | inhibition, % at 10 µM | 330,000 compounds, 1.4% hits;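 active = inhibition of 40% or more at the single tested concentration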;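 note: wild-type TIM10 isogenic control strain grown at permissive 25 °C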
# PfHsp90 yeast 2: reduces growth (ATP signal) of yeast expressing P. falciparum Hsp90. S. cerevisiae expressing PfHsp90, BacTiter-Glo ATP, 48 h; yeast lacking PDR1 and PDR3 efflux regulators. inhibition, % at 9.4 µM. 310,000 compounds, 0.32% hits;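 active = every replicate shows inhibition above about 80%, whatever the replicate mean, limit read from the data; inconclusive = mean inhibition reaches the set limit but some replicate falls short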;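 note: 0% = DMSO neutral controls and 100% = 20 µM radicicol positive controls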
# tim23-1 inh: growth inhibitors of tim23-1 mutant yeast; 330,000 compounds, 1.3% hits; S. cerevisiae tim23-1 growth, BacTiter-Glo luminescence, 24 h; inhibition, % at 20 µM;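 active = growth inhibition of the mutant yeast at or above 50%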;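 note: temperature-sensitive mutant grown at 25 °C; plate controls were DMSO-treated mutant yeast for no effect and medium wells lacking yeast for full effect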
# NALP1 yeast inh: blocks the NALP1 inflammasome reconstituted in yeast | S. cerevisiae NALP1/ASC/caspase-1 growth, X-gal OD620, 72 h | inhibition, % at 10 µM | AID 2071 | 280,000 compounds, 0.61% hits; in the data active = inhibition mostly above about 24%, no sharp cut-off; inactive = mostly below about 32%
# Active calls of the source: *; ? = inconclusive; . = not tested or not shown; ! = a repeat was not active. Only some compounds are listed: those with a hit (about 4.8% of all), similar ones and a draw of the others.
SMILES,SKKanGAS inh,tim10-1 inh,TIM10 inh,PfHsp90 yeast 2,tim23-1 inh,NALP1 yeast inh
O=C(COC(=O)Cn1cnc2ccccc21)NCc1ccc(F)cc1,1,-13,-10,11,-6,16
Cc1cccc(S(=O)(=O)Nc2ccc(S(=O)(=O)Nc3nccs3)cc2)c1,.,-1,8,-8,3,.
O=C(Nc1nnc(SCc2ccc(F)cc2)s1)c1ccc2c(c1)C(=O)N(c1ccccc1Cl)C2=O,54*,6,1,-1,-3,-19
CO[C@H]1C=CO[C@@]2(C)Oc3c(C)c(O)c4c(O)c(c(C=NN5CCN(C)CC5)c(O)c4c3C2=O)NC(=O)C(C)=CC=C[C@H](C)[C@H](O)[C@@H](C)[C@@H](O)[C@@H](C)[C@H](OC(C)=O)[C@@H]1C,106*,34,16,-1,20,51
COc1ccccc1OCC(=O)NNC(=S)NC(=O)c1ccco1,60*,17,9,-15,-3,37
O=C(CCN1C(=O)C2C3C=CC(C4CC34)C2C1=O)Oc1ccccc1 (stereo not drawn),1,11,-3,.,11,-2
Cc1cc(C)c(OCCCn2ccnc2)c(C)c1,1,15,-1,-4,9,10
CCN(CC)C(=O)c1sc(NC(=O)Cc2ccccc2)c(C#N)c1C,4,-61,-54,-1,-118,-4
CC(C)Cn1c(=O)c(C(=O)Nc2ccncc2)c(O)c2ccccc21,96*,-8,12,106*,14,.
O=C(Nc1nnc(-c2ccccc2SCc2ccccc2)s1)Nc1ccccc1F,4,14,12,4,-3,-27
c1ccc2c(c1)nc(N1CCCCC1)c1ccccc12,1,13,14,-10,22,39*
Cc1ccc(N2CCN(CC(=O)Nc3c(C(=O)C4CC4)oc4ccccc34)CC2)cc1,.,.,.,.,.,47*
COc1ccc(-c2c/c(=N\c3nc(-c4ccccc4)c(C)s3)c3ccccc3o2)cc1O,59*,11,7,-18,15,16
O=c1cc(-c2ccccc2)nc2cc(-c3ccc(Br)cc3)[nH]n12,11,-11,0,-8,6,25
C/C(=N\NC(=O)c1ccccc1Cl)c1ccccn1,41,-10,-1,0,-9,18
CCC(CC(C)(C)O)C(=O)NNC(=S)Nc1ccccc1 (stereo not drawn),-2,8,9,-1,6,33*
CN(CCc1cn[nH]c1)C(=O)CC1C(=O)NCCN1Cc1ccccc1C(F)(F)F (stereo not drawn),-1,1,4,0,3,-3
CCNC(=O)c1c(NC(=O)c2cc(-c3cc(C)ccc3O)n[nH]2)sc2c1CCCC2,82*,27,2,4,14,22
O=C(COC(=O)c1cccc(Br)c1)NCCc1ccc(F)cc1,-16,25,-4,-1,-5,28
CC1(C)S[C@@H]2[C@H](NC(=O)Cc3ccccc3)C(=O)N2[C@H]1C(=O)O,100*!,2,15,-8,6,17
Cn1c(=O)cc(SCC(=O)NCC2COc3ccccc3O2)c2ccccc21 (stereo not drawn),-4,24,-19,.,14,0
O=c1[nH]c2c(s1)C=Nc1ccccc1N2,?,-17,5,1,7,-5
NS(=O)(=O)c1ccc(N2CCOCC2)c(C(=O)NCc2cccs2)c1,.,4,-7,-10,8,.
COc1ccc(NS(=O)(=O)c2ccc(SC)cc2)cc1,0,19,-7,-1,20,.
O=C(Nc1cccc(Cl)c1)Nc1cc(S(=O)(=O)N2CCCCC2)ccc1Cl,54*,31,13,3,12,38
SMILES,SKKanGAS inh,tim10-1 inh,TIM10 inh,PfHsp90 yeast 2,tim23-1 inh,NALP1 yeast inh
Cc1ccc(C(=O)C2=C(O)C(=O)N(Cc3ccco3)C2c2cccc(Br)c2)o1 (stereo not drawn),52*,-3,-3,1,4,2
Cc1ccc(C)c(CN2CCCN(Cc3cc(C)ccc3C)S2(=O)=O)c1,72*,4,3,13,11,11
COc1ccccc1OCCCCCc1c(C)n[nH]c1C,66*,17,17,11,14,14
C=CCNC(=O)C(C#N)c1nc2ccccc2nc1N1CCN(Cc2ccccc2)CC1 (stereo not drawn),0,5,7,6,-2,-1
COc1ccc(C(=O)NC(=S)NNC(=O)c2ccco2)cc1,53*,-8,15,-32,-21,-8
O=C1OC(c2ccccc2)(c2ccc3cc(O)ccc3c2)c2ccccc21 (stereo not drawn),.,.,.,113*,.,.
CC(/C=C/c1ccc(N(C)C)cc1)=N\N=C1\NC(=O)CC(C(=O)Nc2ccccc2)S1 (stereo not drawn),75*,23,15,-13,24,18
Cc1ccc(C(=O)NC(=S)Nc2cccc3c(C)cc(C)nc23)cc1,79*,-10,5,8,8,0
Cc1c(Cl)cccc1-c1ccc(CNCc2ccccn2)o1,83*,-29,-3,-4,4,5
CCC(CC)c1nnc(NC(=O)c2ccc3ccccc3n2)s1,79*,33,33,-6,33,22
Cc1cc(OC(=O)C(C)(C)C)c([N+](=O)[O-])c(=O)[nH]1,5,1,0,15,8,34*
Cc1cc2c(=O)n(Cc3ccco3)c(SCC(=O)N3CCCc4ccccc43)nc2s1,58*,31,25,3,42,8
O=C(Nc1ccccc1)c1ccccc1N=Cc1cccc(O)c1,3,31,6,3,11,-6
O=C(Nc1cccc(Cl)c1N1CCCC1)c1ccco1,-7,-5,-9,6,6,2
CCN(Cc1ccccc1)C(c1ccc(C)cc1)c1nnnn1C(C)(C)C (stereo not drawn),40,29,12,-21,24,6
COc1ccc(CNCc2ccc3ccccc3c2)c(OC)c1,4,8,4,-2,19,2
CCc1ccc(OCC(=O)NNC(=O)c2c(CC)noc2C)cc1,-6,-16,-6,4,-4,.
COc1cccc(NC(=S)N/N=C2/CCCCc3ccccc32)c1,-32,.,.,-8,.,41
CCCCC1C2C(=O)N(c3ccc(C)cc3)C(=O)C2ON1c1ccccc1 (stereo not drawn),-6,16,7,.,33,-1
Cc1sc2cc3c(c(C(=O)c4ccccc4)[n+]2c1C)-c1cccc2cccc-3c12,55*,.,.,.,.,10
Cc1cc(C)n(-c2nc(N(c3ccccc3)c3ccccc3)nc(-n3nc(C)cc3C)n2)n1,108*,12,25,.,12,2
O=C(O)c1cccc(OS(=O)(=O)c2cc(Br)ccc2Br)c1,.,-3,7,-4,-12,.
COc1cccc(CC(=O)OCc2csc(CC(=O)Nc3ccccc3C)n2)c1,.,10,3,-11,25,.
NC1CCN(c2c(F)cc3c(=O)c(C(=O)O)cn(C4CC4)c3c2Cl)C1 (stereo not drawn),74*,21,-4,8,0,10
CCOC(=O)/C(=N\Nc1ccc(Cl)cc1)c1csc(Nc2ccccc2)n1,73*,39,39,-10,23,48
CN1/C(=C\C=Nc2ccc3ccccc3c2)C(C)(C)c2ccccc21,.,14,-19,-17,9,28*
COc1ccc(CN2CCN(CC(O)Cn3c4ccccc4c4ccccc43)CC2)cc1 (stereo not drawn),1,-18,-21,2,-60,62*
CCOC(=O)c1cnc2ccc(C(=O)OC)cc2c1Nc1ccc2c(c1)OCCO2,3,2,25,-48,18,-5
